Assay results reported in PubChem BioAssay AID743126 (The Scripps Research Institute Molecular Screening Center, 2013).
The campaign covered roughly 370,000 compounds. About 2,100 (0.57%) were called active. The list comes from a sample in which actives are over-represented; it also holds similar structures and randomly drawn compounds. A number with no mark means an inactive call.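 The calls were made as follows: active = inhibition above mean plus 3 SD of compounds lying within the high and low control bounds (cut at about 19% in these data); inactive = the rest.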

The compounds below were run against Group 3 secretory phospholipase A2 (Homo sapiens) (UniProt Q9NZ20) (assay: human group III sPLA2 inhibitors, primary screen, biochemical, QFRET, BODIPY PC-A2 liposome substrate (AID 743126;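 also: 0% = median of test compound wells and 100% = no enzyme DMSO wells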)). Details: QFRET BODIPY PC-A2 liposome hydrolysis, fluorescence; at 12.2 µM; stronger effect = higher value.
Group 3 secretory phospholipase A2 (Homo sapiens), sequence (Q9NZ20 whole entry, looked up): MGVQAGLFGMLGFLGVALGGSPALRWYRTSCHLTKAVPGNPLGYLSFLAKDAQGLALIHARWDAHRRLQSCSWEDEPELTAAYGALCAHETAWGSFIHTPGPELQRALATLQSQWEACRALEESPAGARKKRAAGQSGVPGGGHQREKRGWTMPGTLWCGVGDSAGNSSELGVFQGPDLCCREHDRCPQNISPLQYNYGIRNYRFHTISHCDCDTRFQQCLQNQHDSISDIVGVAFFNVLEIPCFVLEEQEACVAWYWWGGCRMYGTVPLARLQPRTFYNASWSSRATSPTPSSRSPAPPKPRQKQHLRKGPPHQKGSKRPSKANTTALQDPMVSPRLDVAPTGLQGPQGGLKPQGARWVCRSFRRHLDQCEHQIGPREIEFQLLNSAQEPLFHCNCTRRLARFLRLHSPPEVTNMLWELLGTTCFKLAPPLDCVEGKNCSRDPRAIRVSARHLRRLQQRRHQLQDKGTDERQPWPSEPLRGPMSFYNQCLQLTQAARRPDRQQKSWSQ
Compound `O=C(NC1CCCCN(Cc2ccc(Cl)cc2)C1=O)c1ccc(Br)cc1` (centres undefined) has an inhibition of 2.5%. `Nn1c(SCC(=O)Nc2ccc(S(N)(=O)=O)cc2)nnc1-c1n[nH]c2c1CCC2` was tested, and the inhibition was 9.17%. Compound `O=C(c1ccc2c(c1)C(=O)N(Cc1ccncc1)C2=O)N1CCN(S(=O)(=O)c2ccc(OC(F)(F)F)cc2)CC1` has an inhibition of 0.57%. `CSc1ccc(NC(=O)N2CC(C)OC(C)C2)cc1` (centres undefined) was tested, and the inhibition was 10.2%. With `COc1ccc(C(=O)Nc2sc(C)c(C)c2CN2CCOCC2)cc1` the inhibition was 21.9% (active). In the case of `CC(=O)C1(C(=O)Nc2nccs2)CC(c2ccccc2C(F)(F)F)=NO1` (centres undefined), the inhibition is reported as -9.84%. Compound `O=[N+]([O-])c1cc([N+](=O)[O-])c2cccnc2c1O` has an inhibition of 2.18%. In the case of `COc1ccc(Cn2cc(CN3[C@@H](CC(C)C)COc4cc(Br)ccc4S3(=O)=O)nn2)cc1`, the inhibition is reported as 6.77%. For `O=C(N/N=C/c1cc(Cl)cc([N+](=O)[O-])c1O)C(O)(c1ccccc1)c1ccccc1`, the inhibition was 21.2% (active). In the case of `COc1ccc(C2CC=C(C(=O)O)C(c3ccccc3F)N2S(=O)(=O)c2ccc(C)cc2)cc1OC` (centres undefined), the inhibition is reported as -7.23%. Work on `Cc1ccccc1CS(=O)(=O)Cc1ccc(C(=O)Nc2ccc(Cl)cc2)o1` yielded an inhibition of -4.56%. `O=S(=O)(NC(=S)Nc1ccccc1)c1ccc(F)cc1` was tested, and the inhibition was -1.06%. `C=CCN1[C@H](CC(C)C)COc2cccc(N3CCCC3)c2S1(=O)=O` showed an inhibition of 10%. For `Cc1ccc2sc(NNC(=O)c3ccc4c(c3)OCCO4)nc2c1C`, the inhibition was 39.7% (active). `O=C(OC12CCCN(C1)/C(=C/c1ccccc1)C2)c1ccco1` (centres undefined) showed an inhibition of 4.15%. `CSC1=NCCN1C(=O)Cc1cccc2ccccc12` gave an inhibition of 7.18%. In the case of `Cc1ccc(C2CC(c3cccc(C)c3)n3nc(N)nc3N2)cc1` (centres undefined), the inhibition is reported as 25.2% (active). `COc1cccc2c1OCC1COc3c(c(=O)n(C)c(=O)n3C)C21` (centres undefined) gave an inhibition of 8%. With `COc1ccccc1C(=O)NC1CCCCN(C(C)C)C1=O` (centres undefined) the inhibition was 12.1%. `CCCCCOC(=O)c1ccc(N2C(=O)C3C4C=CC(C4)C3C2=O)cc1` (centres undefined) was tested, and the inhibition was -15.1%. With `Cc1nn(C)c(C(=O)NNC(=S)NC2CCCCC2)c1Cl` the inhibition was 4.69%. Work on `N#Cc1ccc(OC[C@@H](O)CN2CCC(C(O)(c3ccccc3)c3ccccc3)CC2)c(F)c1` yielded an inhibition of -15.8%. Compound `C=CCN1C(=O)[C@H](CC(=O)N2CCN(C(=O)OCC)CC2)[C@@]2(C(=O)OCC)CCCC=C12` has an inhibition of -3.08%. With `CCn1c(SCC(C)=O)nc2sc3c(c2c1=O)CCCC3` the inhibition was -63%. In the case of `CCCCCOc1ccc(CSC2=NCCN2)cc1[N+](=O)[O-]`, the inhibition is reported as -1.57%. With `O=C(CCc1c[nH]c2ccccc12)NCCOc1ccccc1` the inhibition was -37%. `CN(CC(=O)Nc1ccccc1[N+](=O)[O-])Cc1ccc(Br)cc1` was tested, and the inhibition was -9.41%. Work on `COc1ccc(/C=C2\CC3(OC(C)=O)CCCN2C3)cc1` (centres undefined) yielded an inhibition of 2.59%. For `O=S(=O)(c1ccccc1)N1CCC(c2nc3ccccc3o2)CC1`, the inhibition was -1.51%. With `COc1ccc(CN2C/C(=C/c3ccccc3)N3C(=O)C[C@@H](c4ccccc4)N=C23)c(OC)c1` the inhibition was -11.6%. `COCCN(C(=O)c1ccco1)c1nnc(-c2ccc(OC)cc2)s1` was tested, and the inhibition was -1.24%. In the case of `Cc1cc(C)cc(NC(=O)N2CCC(N(C)CCC(C)C)CC2)c1`, the inhibition is reported as 10.3%. `Cn1c2c(c(=O)n(C)c1=O)C1c3ccccc3OCC1C(C)(C)O2` (centres undefined) was tested, and the inhibition was 20.6% (active). In the case of `CCN(Cc1ccccc1)C(=O)CN1C(=S)NC(C)(C)CC1C` (centres undefined), the inhibition is reported as 31.1% (active). Work on `C=CCn1c(-c2ccc3[nH]c(C)c(C)c3c2)n[nH]c1=S` yielded an inhibition of -0.35%. Work on `Clc1ccc(-n2c(SC/C=C/c3ccccc3)nnc2-c2ccco2)cc1` yielded an inhibition of -11.5%. For `O=S1(=O)c2ccc(Br)cc2OC[C@@H](Cc2ccccc2)N1Cc1cn(Cc2ccco2)nn1`, the inhibition was -4.54%. Compound `CCC[C@H]1C(=O)CC[C@@]23CCCN2C(=O)CCC[C@@H]13` has an inhibition of 9.16%. Work on `CCCCOCCCNC(=O)C[C@H]1C[C@@]2(C(=O)OC)C(=C[C@H](COCc3ccccc3)O[C@@H]2C)N(Cc2cccc3ccccc23)C1=O` yielded an inhibition of -20.5%. `CCCCCCCCNS(=O)(=O)/C=C/c1cc(C)ccc1CNC(=O)OC(C)(C)C` showed an inhibition of -4.97%. `CCCCNC(=O)C[C@@H]1C(=O)N(CCc2ccc(Cl)cc2)C2=CCCC[C@]21C(=O)OCC` showed an inhibition of -11%. With `C[C@H]1CCC/C=C/C(=O)c2c(O)cc(O)cc2CC(=O)O1` the inhibition was 4.76%. `CC(C)(C)NC(=O)Cn1c(SCC(=O)Nc2nccs2)nc2ccccc21` was tested, and the inhibition was 3.98%. For `CC(C)(c1ccccc1)c1ccc(OCCN)cc1`, the inhibition was 23.6% (active). `CC(C)=CCCC1(C)C=Cc2c(ccc3c2[nH]c2cc(O)c(C)cc23)O1` (centres undefined) was tested, and the inhibition was 22.9% (active). `O=C(NCCOc1ccccc1)c1ccccc1F` gave an inhibition of 8.32%. For `C=C(C)C#CC(Cc1ccccc1)N(CC1CC1)/C(N)=N/C(=O)OCc1ccccc1` (centres undefined), the inhibition was 7.88%. With `COc1ccc(C(=O)NNc2cc(C)nc(NNC(=O)c3ccc(OC)cc3)n2)cc1` the inhibition was -3.83%. In the case of `COC(=O)c1cccc(Cn2ccc3ccc(-c4ccc5ccn(C(=O)C6CCCCC6)c5c4)cc32)c1`, the inhibition is reported as -3.82%. For `O=C(CCl)NNc1cccc(Cl)n1`, the inhibition was 71% (active). Work on `S=C(Nc1ccc(Br)cc1Cl)NC1CCN(Cc2ccccc2)CC1` yielded an inhibition of 0.32%. `CC(Oc1ccc2ccccc2c1)C(=O)NNC(=S)NC(=O)c1ccco1` (centres undefined) was tested, and the inhibition was 20% (active). `CC(NCc1ccco1)C(=O)N1CCCCC1` (centres undefined) was tested, and the inhibition was 3.8%. With `CN(C)S(=O)(=O)c1cccc(C(=O)N/N=C\c2ccco2)c1` the inhibition was 1.45%. `CCOC(=O)C(=O)N(Cc1ccccc1)c1ccccc1C(=O)Nc1cc(OC)ccc1OC` showed an inhibition of -2.65%. `Brc1ccc(C2CC(c3ccccc3)=Nc3ccccc3N2)cc1` (centres undefined) gave an inhibition of -5.39%. In the case of `COc1ccc(N2CCN(CCNS(=O)(=O)c3ccc(Cl)s3)CC2)cc1`, the inhibition is reported as 0.02%. Compound `Cc1nc2ccc(C(=O)N3CCN(C(=O)C(C)(C)C)CC3)cc2n1C1CCCC1` has an inhibition of 3.1%. `O=C(NCc1ccco1)C1CCCN(S(=O)(=O)c2ccc(Cl)s2)C1` (centres undefined) was tested, and the inhibition was -7.36%. In the case of `Cc1[nH]c(N)nc(=S)c1CCCNc1ccccc1`, the inhibition is reported as 23.8% (active). For `Nc1ccc2c(c1)C(O)c1ccc(Cl)cc1-2` (centres undefined), the inhibition was 19.6% (active). `C=CCn1c(SCC(=O)NC)nnc1C12CC3CC(CC(C3)C1)C2` gave an inhibition of 0.19%. `Cc1c(C(=O)N/N=C/c2ccccc2)[nH]c2c([N+](=O)[O-])cccc12` was tested, and the inhibition was 21.8% (active). Compound `CCCCC(=O)N[C@@H]1CC[C@@]23CCCN2C(=O)CCC[C@H]3[C@H]1C` has an inhibition of 7.19%. With `CC(C(=O)Nc1ccccc1-c1ccccc1)N1CCOCC1` (centres undefined) the inhibition was 19.6% (active). For `CCOC(=O)[C@@]12CCC3=C1N(CCC3)C(=O)[C@H](CC(=O)N1CCN(C(=O)c3ccco3)CC1)C2`, the inhibition was 8.67%. Work on `COC(=O)CC1CCc2cc(C)cc(C(CC(C)C)NC(=O)[C@H](CC(C)C)NC(=O)OCc3ccccc3)c2O1` (some centres undefined) yielded an inhibition of -3.39%. `CN(CCc1ccccc1)C(=O)Cn1nc(-c2ccccc2)ccc1=O` was tested, and the inhibition was 4.61%. For `COc1cccc(NC(=O)CCNS(=O)(=O)c2ccc3c(c2)oc(=O)n3C)c1`, the inhibition was 5.16%. Work on `C=CCN1C(=O)[C@@H](CC(=O)NCCCCc2ccccc2)[C@]2(C(=O)OCC)CCCCC/C=C/12` yielded an inhibition of -9.75%. `CC(NC(=O)Cn1cc(C(F)(F)F)cc(Cl)c1=O)c1ccccc1` (centres undefined) gave an inhibition of 0.8%. For `C[C@H]1[C@H](NC(=O)c2cccc(N(C)C)c2)CC[C@@]23CCCN2C(=O)CCC[C@@H]13`, the inhibition was -4.79%. `COC(=O)c1ccc2nc(-c3ccccc3)c(Cc3ccc(OC)cc3C)n2c1` showed an inhibition of -8.3%. With `Cc1cc(C)n(-c2nc(C(F)(F)F)nc3ccccc23)n1` the inhibition was 1.7%. `O=S(=O)(Nc1ccccn1)c1cccc(S(=O)(=O)c2ccc(Cl)cc2)c1` showed an inhibition of -7.39%. With `COc1ccc(-c2ccc(Nc3ccc(S(=O)(=O)N4CCCC4)cc3)nn2)cc1OC` the inhibition was 27.2% (active). For `Cc1ccccc1CN1CCCCC(NC(=O)Nc2ccccc2F)C1=O` (centres undefined), the inhibition was 4.74%. `Cc1ccc2c(c1)N(CC(=O)N1CCCc3ccccc31)C(=O)C(C)O2` (centres undefined) was tested, and the inhibition was 0.55%. With `Cc1ccc(NC(=O)CN(C)Cc2ccc(F)cc2)c([N+](=O)[O-])c1` the inhibition was -1.08%. With `O=C(COC(=O)/C=C/c1nc2ccccc2s1)Nc1ccccc1Oc1ccccc1` the inhibition was 8.15%. In the case of `COc1ccc(C(N)c2csc(NC(=O)Nc3cccc(C(F)(F)F)c3)n2)cc1` (centres undefined), the inhibition is reported as 27.4% (active). `COC(=O)C1CN(CC(C)C)CCS(=O)(=O)N1Cc1ccc(F)cc1` (centres undefined) gave an inhibition of 5.81%. With `O=C(CSc1ccccc1F)NC1CCS(=O)(=O)C1` (centres undefined) the inhibition was 1.4%. Compound `Nc1ccc2nn(-c3ccc(Cl)cc3)nc2c1` has an inhibition of 0.58%. In the case of `COc1ccc(/C=C(/NC(=O)c2ccco2)C(=O)Nc2ccc(C(C)=O)cc2)cc1`, the inhibition is reported as 10.6%. For `CCN(CC)C(=O)CC[C@H]1CC[C@]2(CCCN(Cc3ccc(Cl)cc3)C2)O1`, the inhibition was 6.37%. For `C[C@@H]1CN([C@@H](C)CO)C(=O)c2cccc(NC(=O)Nc3cccc4ccccc34)c2O[C@H]1CN(C)S(=O)(=O)c1ccccc1F`, the inhibition was -21.9%. `O=C(Nc1nc2ccc(Cl)cc2s1)c1cc(-c2ccc(Cl)cc2)nc2ccccc12` was tested, and the inhibition was 13.3%. Compound `N#Cc1ccccc1OC[C@@H](O)CN1CCC(C(O)(c2ccccc2)c2ccccc2)CC1` has an inhibition of -25.3%.
